Screens: PubChem, several laboratories
CYP2C9 inhib: blockers of cytochrome P450 2C9 activity – biochemical, luminescence, ADME assay, primary screen | P11712 | AID 777, 2007 | 96,000 compounds, 20% hits | inhibition, % at 5 µM | CYP2C9 Supersomes, luciferin-H conversion;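 active means blocking of liver enzyme CYP2C9 beyond about 50% at 5 µM, limit read from the data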
CYP2C19 act: human CYP2C19 activators, primary screen, biochemical, luminescence; recombinant CYP2C19, luciferin-H EGE luminescence; stronger effect = higher value; 0 = fully inhibited enzyme, 1 = untreated enzyme; 96,000 tested, under 10 active; activation factor at 5 µM; Cytochrome P450 2C19 (Homo sapiens), P33261; AID 1025, 2008;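 active means activation factor of at least 2 at 5 µM in the primary screen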;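 further: 0 = wells with 2.5 mM tranylcypromine and 1 = vehicle-only wells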
Target sequence (P33261 whole entry, looked up): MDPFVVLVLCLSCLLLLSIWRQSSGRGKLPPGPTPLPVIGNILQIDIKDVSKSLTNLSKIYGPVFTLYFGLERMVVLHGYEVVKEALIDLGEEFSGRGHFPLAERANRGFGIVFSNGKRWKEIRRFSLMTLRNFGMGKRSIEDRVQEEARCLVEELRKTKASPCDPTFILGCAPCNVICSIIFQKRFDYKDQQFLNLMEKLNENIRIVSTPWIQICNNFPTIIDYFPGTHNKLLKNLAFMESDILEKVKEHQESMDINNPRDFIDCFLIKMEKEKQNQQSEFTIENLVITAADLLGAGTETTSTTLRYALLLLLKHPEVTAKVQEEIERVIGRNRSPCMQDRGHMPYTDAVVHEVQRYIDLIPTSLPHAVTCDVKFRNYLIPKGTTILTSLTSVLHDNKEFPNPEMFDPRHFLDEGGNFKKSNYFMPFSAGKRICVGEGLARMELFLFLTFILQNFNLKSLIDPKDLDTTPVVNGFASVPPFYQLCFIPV
CYP2C19 inhib: blockers of cytochrome P450 2C19 activity – biochemical, luminescence, ADME assay, primary screen; P33261; CYP2C19 Supersomes, luciferin-H EGE luminescence, 30 min; inhibition, % at 5 µM; 96,000 compounds, 21% hits;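 active means CYP2C19 inhibition above a set limit at 5 µM in the primary screen, cut at about 50% in these data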;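 further: plate controls were negative control wells for no effect and 2.5 mM tranylcypromine positive control for full effect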
Measles CPE: compounds protecting cells from measles virus cytopathic effect, primary screen, measles RdRp inhibitor project, single point, MLSMR library, absorbance; Measles virus-infected cells, CPE protection; protection (pct of control), % at 4 µM; 140,000 compounds, 1.5% hits; in the data active means protection mostly above about 24%, no sharp cut-off; inactive means mostly below about 26%
CYP2C9 activ: human CYP2C9 activators, primary screen, biochemical, luminescence; Cytochrome P450 2C9 (Homo sapiens), P11712; recombinant CYP2C9, luciferin-H conversion; stronger effect = higher value; factor 1 = untreated enzyme, 0 = blocked; activation factor at 5 µM; 96,000 compounds, 1.4% hits;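 active means activation factor of 2 or more for CYP2C9 at a 5 µM dose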;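 further: 0 = sulfaphenazole-blocked wells and 1 = vehicle-only wells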
* marks the source's active call; other numbers are inactive results; . = no result given. A selection: hits, their analogues and other compounds. The true share with any hit is near 22%.

SMILES | CYP2C9 inhib | CYP2C19 act | CYP2C19 inhib | Measles CPE | CYP2C9 activ
CCc1ccccc1NC(=O)c1onc(C)c1Cl | 2 | 0.9 | 6 | 15 | 1
O=C(O)CCn1c(C2CCCCC2)nc2ccccc21 | -5 | 1.1 | -13 | 7 | 1
O=c1nc(N2CCCC2)nc(Nc2ccccc2)[nH]1 | 16 | 0.9 | 6 | 5 | 0.8
CCN(CC(O)CON=C1c2ccccc2-c2ccccc21)S(=O)(=O)c1ccc(Cl)cc1 (configuration not stated) | . | . | . | 35 | .
CC(=O)c1c(C)n(C)c2ccc(O)cc12 | 3 | 0.9 | 7 | 39* | 1
Cc1cccc(-n2c(C)cc(/C=N/NC(=O)c3cccc([N+](=O)[O-])c3C)c2C)c1 | 44 | 0.7 | 35 | 12 | 0.6
COc1cc(NC(=O)C(C)C)ccc1NC(=O)c1ccco1 | 64* | 0.9 | 14 | 5 | 0.4
CC(C)n1c(NCc2ccc(N(C)C)cc2)nc2ccccc21 | . | . | . | 20 | .
O=C(CN(C(=O)Cn1nnc(-c2cccs2)n1)c1ccc2c(c1)OCCO2)NCc1ccccc1 | 96* | 0.4 | 60* | 22 | 0
Clc1ccc(SCc2cn3ccsc3n2)cc1 | -20 | 0.5 | 53* | 57* | 1.2
Cn1c(SCC(=O)N2CCOCC2)nc2cccnc21 | 2 | 1 | 2 | 8 | 1
O=C(CSc1nnc(Cc2cccs2)n1-c1ccccc1)Nc1ccc2c(c1)OCCO2 | 89* | 0.2 | 85* | 18 | 0.1
CCOc1cc(C(=O)NC(C)c2ccncc2)cc(OCC)c1OCC (configuration not stated) | 80* | 0.2 | 80* | 3 | 0.2
CCc1sc(NC(=O)COC)nc1-c1ccccc1 | 57* | 0.2 | 75* | 28* | 0.4
CCn1c(C)c(C(C)=O)c(N2CCCC2)nc1=S | -11 | 1.1 | -10 | 4 | 1.1
CC(C)c1[nH]nc2c1C(c1ccc(OC(=O)c3ccco3)cc1)C(C#N)=C(N)O2 (configuration not stated) | 73* | 0.3 | 74* | 4 | 0.3
CCCCn1nnnc1SCC(=O)Nc1ccc2c(c1)OCO2 | 70* | 0.6 | 42 | 17 | 0.3
Cc1ccc(S(=O)(=O)NCC(=O)OCC(=O)N2N=C(c3ccc(Cl)cc3)CC2c2ccco2)cc1C (configuration not stated) | . | . | . | 10 | .
CC(C)N(C(=O)Cn1c(-c2ccccc2Cl)nc2ccccc21)c1ccccc1 | . | . | . | 34* | .
CCOc1ccc(N2C(=O)CC(N3CCN(C4CCc5ccccc5C4)CC3)C2=O)cc1 (configuration not stated) | -6 | 1 | -3 | 17 | 1.1
Nc1nnc(CSCc2ccc(F)cc2)s1 | -1 | 0.5 | 48 | 10 | 1
COc1ccccc1NC(=O)CSc1nc2ncccc2[nH]1 | 47 | 0.7 | 25 | 9 | 0.5
O=C(Cn1cccc1)Nc1ccc(OC(F)(F)F)cc1 | 18 | 0.5 | 51* | 16 | 0.8
CC1CCN(CCC(=O)Nc2ccc3c(c2)CCC3)CC1 | . | . | . | 8 | .
Cc1nc(C(=O)Nc2ccc(Cl)cc2Cl)nn1-c1cc(OC(C)C)c(Cl)cc1Cl | 58* | 1 | 4 | 16 | 0.4
SMILES | CYP2C9 inhib | CYP2C19 act | CYP2C19 inhib | Measles CPE | CYP2C9 activ
Cn1c(=O)cc(SCC(=O)NCC2CCCO2)c2ccccc21 (configuration not stated) | -115 | 1.2 | -19 | 5 | 2.1*
COc1ccc(/C=C2\SC(=NCc3ccccc3)N(Cc3ccccc3)C2=O)cc1OC | 22 | 0.3 | 72* | 2 | 0.8
CC(=O)NC1CC2CCCC(C1)N2C(=O)Nc1ccc(Cl)c(C(F)(F)F)c1 (configuration not stated) | 12 | 0.4 | 58* | 4 | 0.9
O=c1[nH]c(=O)n(-c2ccccc2)c2c1C(C(F)(F)F)(C(F)(F)F)N=C(CCC1CCCCC1)N2 | . | . | . | 8 | .
CN(C)CCSc1nc(-c2ccccc2)nc2c1COC(C)(C)C2 | 9 | 1.1 | -6 | 14 | 0.9
Cc1ccc(N(CC(=O)Nc2ccccc2C(=O)N2CCOCC2)S(C)(=O)=O)cc1 | . | . | . | 25 | .
CCOC(=O)N1CCN(C(=O)c2ccc(CNS(=O)(=O)c3ccc(C)cc3)cc2)CC1 | 24 | 0.9 | 8 | 10 | 0.8
Cc1cc(Nc2cccc(Cl)c2)n2ncnc2n1 | . | . | . | 29* | .
COc1ccc(-c2n[nH]c(C)c2-c2cc(OC)ccc2O)cc1 | 91* | 0 | 100* | 3 | 0.1
COC(=O)C1=C(NC(=O)COc2ccc3ccccc3c2)CCS1 | . | . | . | 5 | .
CCOC(=O)CCSc1nc2c(c(C(F)(F)F)c1C#N)CCC2 | 67* | 0.2 | 78* | 26 | 0.3
Cc1cccc(-c2noc(CN(C(=O)c3ccc(Br)o3)C(C)C)n2)c1 | 56* | 0.5 | 46 | 19 | 0.4
CCCc1cc(=O)[nH]c(SCC(N)=O)n1 | -3 | 1 | 0 | 28 | 1
CCOc1ccccc1C(=O)NC(C)c1ccc2c(c1)OCO2 (configuration not stated) | -45 | 0.2 | 80* | 2 | 1.5
CCCCCn1c(=O)c(-c2nc3ccccc3c(=O)[nH]2)c(O)c2ccccc21 | 18 | 0.8 | 20 | 5 | 0.8
COc1ccc(-n2nnc3c(SCC(=O)c4ccccc4)ncnc32)cc1 | -3 | 1.1 | -6 | 2 | 1
CCCC1(C(=O)OCC)NC(c2ccc(N(C)C)cc2)C2C(=O)N(c3ccc(F)cc3)C(=O)C21 (configuration not stated) | -1 | 0.9 | 14 | 18 | 1
C/C(=N\OCC(=O)N/N=C/c1ccccc1O)c1cccs1 | -41 | 0.5 | 48 | 33 | 1.4
CC(=O)Nc1ccc(-c2csc(NCc3ccco3)n2)cc1 | . | . | . | 11 | .
O=C(CSc1nnc2scc(-c3ccccc3)n12)N1CCCc2ccccc21 | 36 | 0.4 | 61* | 12 | 0.6
CCCCN(CC)C(=O)Cn1ncc2c1-c1cc(C)ccc1OC2 | 70* | 0.2 | 77* | 9 | 0.3
CCC(C)NCC(=O)Nc1sc2c(c1C(N)=O)CCC2 (configuration not stated) | 1 | 1 | -2 | 3 | 1
CCS(=O)(=O)N1CCCC(c2nc(-c3cccc(OC)c3)no2)C1 (configuration not stated) | 17 | 0.7 | 28 | 28 | 0.8
c1coc(CNc2c3c(nc4ncnn24)CCC3)c1 | 88* | 1.1 | -7 | 12 | 0.1
O=C(OCC#CCSc1nnc(-c2ccccc2)o1)c1cccs1 | 2 | 0.6 | 36 | 17 | 1
